Common to all, as to assay: DAPPL (digital affinity profiling via proximity ligation, sequencing); 10 mM Tris-HCl pH 7.5, 50 mM NaCl, 1 mM DTT, 4% glycerol, room temperature, 30 min; GST-TFs on glutathione beads, 16-mer random dsDNA library, 0.1% formaldehyde crosslink after washing; high values mean tight binding
Assay [1] addresses T1, FEV (Homo sapiens, UniProt Q99581 1-238).
T1 sequence: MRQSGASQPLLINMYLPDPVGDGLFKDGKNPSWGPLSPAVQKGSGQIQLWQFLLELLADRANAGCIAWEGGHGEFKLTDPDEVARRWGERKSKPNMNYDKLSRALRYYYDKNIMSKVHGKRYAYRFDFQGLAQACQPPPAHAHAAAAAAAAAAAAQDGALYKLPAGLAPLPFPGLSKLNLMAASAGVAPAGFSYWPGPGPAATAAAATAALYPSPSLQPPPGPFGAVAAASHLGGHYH
The conditions noted are these: protein: recombinant; tags: N-terminal GST; dsDNA, one strand shown. The essentials:
(§1)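 Binding signal is given per hexamer as its read frequency for a factor divided by its frequency in the tag-only sample. GST-fused human transcription factors were expressed in yeast, captured on glutathione beads, barcoded with DNA and pooled with that sample, then incubated with 200 nmole of a 16-mer random double-stranded DNA library in Tris/NaCl/DTT/glycerol buffer for 30 min at room temperature. The pools were then washed, crosslinked, proximity-ligated, amplified by PCR and sequenced on an Illumina NextSeq500.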

Assay [2] concerns the target ETV5 (Homo sapiens, UniProt P41161 1-510). The conditions noted are these: protein: recombinant; tags: N-terminal GST; dsDNA, one strand shown. The essentials:
as §1

The target of assay [3] is HSF1 (Homo sapiens, UniProt Q00613 1-529). The conditions noted are these: protein: recombinant; tags: N-terminal GST; chain copies: 3; dsDNA, one strand shown. The essentials:
as §1

The target of assay [4] is T2, SPIC (Homo sapiens, UniProt Q8N5J4 1-248).
T2 sequence: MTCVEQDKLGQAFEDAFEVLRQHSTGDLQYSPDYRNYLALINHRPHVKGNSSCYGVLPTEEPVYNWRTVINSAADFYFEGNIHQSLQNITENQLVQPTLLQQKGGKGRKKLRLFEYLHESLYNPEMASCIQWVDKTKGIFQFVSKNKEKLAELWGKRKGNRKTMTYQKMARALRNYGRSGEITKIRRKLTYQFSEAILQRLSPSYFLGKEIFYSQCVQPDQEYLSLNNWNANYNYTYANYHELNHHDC
The conditions noted are these: protein: recombinant; tags: N-terminal GST; dsDNA, one strand shown. In short, it runs like this:
as §1

Assay [5] deals with ELF4 (Homo sapiens, UniProt Q99607 1-663). The conditions noted are these: protein: recombinant; tags: N-terminal GST; dsDNA, one strand shown. In short, it runs like this: as §1
ELF4, sequence (Q99607 whole entry): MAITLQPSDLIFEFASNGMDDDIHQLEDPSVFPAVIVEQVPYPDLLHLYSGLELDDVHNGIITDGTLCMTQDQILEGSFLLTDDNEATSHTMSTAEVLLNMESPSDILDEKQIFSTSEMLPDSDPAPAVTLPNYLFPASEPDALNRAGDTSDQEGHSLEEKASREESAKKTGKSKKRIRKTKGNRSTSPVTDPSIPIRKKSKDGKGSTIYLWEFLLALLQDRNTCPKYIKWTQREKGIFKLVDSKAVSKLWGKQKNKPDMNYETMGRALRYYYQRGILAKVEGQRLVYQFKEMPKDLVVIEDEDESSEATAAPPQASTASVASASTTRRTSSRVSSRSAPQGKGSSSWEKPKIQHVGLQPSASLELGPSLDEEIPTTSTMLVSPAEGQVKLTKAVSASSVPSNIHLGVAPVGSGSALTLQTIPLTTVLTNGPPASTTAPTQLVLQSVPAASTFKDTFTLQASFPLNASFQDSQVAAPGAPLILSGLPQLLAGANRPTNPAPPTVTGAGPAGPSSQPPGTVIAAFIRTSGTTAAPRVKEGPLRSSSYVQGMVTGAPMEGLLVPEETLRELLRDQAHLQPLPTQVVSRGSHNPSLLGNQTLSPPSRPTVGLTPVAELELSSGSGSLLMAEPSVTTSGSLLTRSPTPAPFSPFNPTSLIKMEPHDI
Assay [6] concerns the target T3, ELK4 (Homo sapiens, UniProt P28324-2 1-405).
T3 sequence: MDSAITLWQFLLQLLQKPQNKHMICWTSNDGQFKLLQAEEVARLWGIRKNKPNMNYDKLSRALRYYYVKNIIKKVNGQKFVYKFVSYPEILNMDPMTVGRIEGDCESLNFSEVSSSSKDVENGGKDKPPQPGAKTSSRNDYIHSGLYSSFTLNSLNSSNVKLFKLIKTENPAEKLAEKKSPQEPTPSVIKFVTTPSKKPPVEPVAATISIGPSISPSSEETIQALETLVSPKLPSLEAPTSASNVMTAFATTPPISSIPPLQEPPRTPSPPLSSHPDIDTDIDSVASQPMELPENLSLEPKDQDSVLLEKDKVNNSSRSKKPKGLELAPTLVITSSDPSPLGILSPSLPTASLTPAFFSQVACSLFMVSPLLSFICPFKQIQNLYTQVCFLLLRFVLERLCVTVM
The conditions noted are these: protein: recombinant; tags: N-terminal GST; dsDNA, one strand shown. In short, it runs like this: as §1

For assay [7], the target named is T4, ETV2 (Homo sapiens, UniProt O00321 1-342).
T4 sequence: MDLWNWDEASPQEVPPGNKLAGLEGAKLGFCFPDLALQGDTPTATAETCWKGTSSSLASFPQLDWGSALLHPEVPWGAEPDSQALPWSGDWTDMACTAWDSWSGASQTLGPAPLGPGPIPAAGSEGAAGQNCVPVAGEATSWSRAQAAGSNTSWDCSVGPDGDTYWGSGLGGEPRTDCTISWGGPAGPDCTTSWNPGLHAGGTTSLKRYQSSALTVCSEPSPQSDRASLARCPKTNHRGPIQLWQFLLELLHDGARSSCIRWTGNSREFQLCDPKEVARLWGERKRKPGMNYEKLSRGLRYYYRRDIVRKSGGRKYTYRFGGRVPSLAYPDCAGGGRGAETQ
The conditions noted are these: protein: recombinant; tags: N-terminal GST; dsDNA, one strand shown. The essentials: as §1

Assay [8] addresses T5, ELF3 (Homo sapiens, UniProt P78545 1-371).
T5 sequence: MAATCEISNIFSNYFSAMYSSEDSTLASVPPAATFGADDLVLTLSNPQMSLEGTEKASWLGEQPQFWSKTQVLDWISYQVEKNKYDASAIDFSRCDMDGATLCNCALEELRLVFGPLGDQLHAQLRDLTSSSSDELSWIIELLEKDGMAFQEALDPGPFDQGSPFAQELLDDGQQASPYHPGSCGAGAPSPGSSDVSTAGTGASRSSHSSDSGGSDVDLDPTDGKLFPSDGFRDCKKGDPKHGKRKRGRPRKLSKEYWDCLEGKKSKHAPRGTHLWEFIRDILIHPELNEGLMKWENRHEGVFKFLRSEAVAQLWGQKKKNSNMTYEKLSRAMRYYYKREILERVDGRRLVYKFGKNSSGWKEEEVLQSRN
The conditions noted are these: protein: recombinant; tags: N-terminal GST; dsDNA, one strand shown. The essentials:
as §1

Assay [9] addresses CRX (Homo sapiens, UniProt O43186 1-299). The conditions noted are these: protein: recombinant; tags: N-terminal GST; dsDNA, one strand shown. In short, it runs like this:
as §1

Assay [10] concerns the target ETV1 (Homo sapiens, UniProt P50549 1-477). The conditions noted are these: protein: recombinant; tags: N-terminal GST; dsDNA, one strand shown. The essentials: as §1
For assay [11], the target named is T6, ERF (Homo sapiens, UniProt P50548 1-548).
T6 sequence: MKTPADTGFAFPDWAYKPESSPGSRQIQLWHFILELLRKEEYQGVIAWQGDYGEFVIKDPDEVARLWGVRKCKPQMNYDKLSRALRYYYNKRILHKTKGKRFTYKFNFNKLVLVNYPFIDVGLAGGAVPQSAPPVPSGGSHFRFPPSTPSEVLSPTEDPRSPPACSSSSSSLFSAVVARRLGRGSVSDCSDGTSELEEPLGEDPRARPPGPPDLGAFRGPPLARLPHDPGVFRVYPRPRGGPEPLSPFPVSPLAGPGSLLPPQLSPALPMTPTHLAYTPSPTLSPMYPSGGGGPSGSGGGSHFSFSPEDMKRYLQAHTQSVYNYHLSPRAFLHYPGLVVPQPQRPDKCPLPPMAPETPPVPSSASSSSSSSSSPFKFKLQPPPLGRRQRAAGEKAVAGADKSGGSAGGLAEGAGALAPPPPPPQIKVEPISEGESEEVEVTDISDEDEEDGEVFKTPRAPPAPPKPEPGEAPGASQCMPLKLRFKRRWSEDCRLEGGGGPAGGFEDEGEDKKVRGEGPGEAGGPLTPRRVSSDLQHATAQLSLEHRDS
The conditions noted are these: protein: recombinant; tags: N-terminal GST; dsDNA, one strand shown. The essentials: as §1

Assay [12] concerns the target T7, ETV3L (Homo sapiens, UniProt Q6ZN32 1-361).
T7 sequence: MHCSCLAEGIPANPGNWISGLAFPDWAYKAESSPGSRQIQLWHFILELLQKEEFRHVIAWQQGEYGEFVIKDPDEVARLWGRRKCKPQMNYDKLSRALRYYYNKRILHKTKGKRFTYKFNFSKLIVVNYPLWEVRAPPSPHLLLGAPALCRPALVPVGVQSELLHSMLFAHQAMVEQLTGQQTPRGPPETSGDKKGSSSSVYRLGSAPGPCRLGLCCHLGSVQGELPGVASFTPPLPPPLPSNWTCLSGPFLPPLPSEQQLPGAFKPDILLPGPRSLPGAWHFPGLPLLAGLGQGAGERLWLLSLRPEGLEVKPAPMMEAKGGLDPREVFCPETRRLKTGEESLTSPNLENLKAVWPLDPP
The conditions noted are these: protein: recombinant; tags: N-terminal GST; dsDNA, one strand shown. In short, it runs like this: as §1

Assay [13] deals with T8, ETS2 (Homo sapiens, UniProt P15036 1-469).
T8 sequence: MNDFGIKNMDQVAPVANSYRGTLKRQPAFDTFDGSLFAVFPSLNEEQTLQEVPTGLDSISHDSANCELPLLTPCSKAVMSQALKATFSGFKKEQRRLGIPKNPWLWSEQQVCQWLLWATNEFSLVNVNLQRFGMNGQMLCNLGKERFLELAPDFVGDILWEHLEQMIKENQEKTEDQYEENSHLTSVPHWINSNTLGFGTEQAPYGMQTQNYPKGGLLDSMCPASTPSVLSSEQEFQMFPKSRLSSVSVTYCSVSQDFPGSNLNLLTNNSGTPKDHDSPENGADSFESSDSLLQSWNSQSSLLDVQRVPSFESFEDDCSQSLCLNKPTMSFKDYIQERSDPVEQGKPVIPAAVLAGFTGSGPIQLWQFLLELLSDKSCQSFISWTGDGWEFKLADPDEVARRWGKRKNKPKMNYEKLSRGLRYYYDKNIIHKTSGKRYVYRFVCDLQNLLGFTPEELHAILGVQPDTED
The conditions noted are these: protein: recombinant; tags: N-terminal GST; dsDNA, one strand shown. In short, it runs like this: as §1

In assay [14] the target is T9, SPDEF (Homo sapiens, UniProt O95238 1-335).
T9 sequence: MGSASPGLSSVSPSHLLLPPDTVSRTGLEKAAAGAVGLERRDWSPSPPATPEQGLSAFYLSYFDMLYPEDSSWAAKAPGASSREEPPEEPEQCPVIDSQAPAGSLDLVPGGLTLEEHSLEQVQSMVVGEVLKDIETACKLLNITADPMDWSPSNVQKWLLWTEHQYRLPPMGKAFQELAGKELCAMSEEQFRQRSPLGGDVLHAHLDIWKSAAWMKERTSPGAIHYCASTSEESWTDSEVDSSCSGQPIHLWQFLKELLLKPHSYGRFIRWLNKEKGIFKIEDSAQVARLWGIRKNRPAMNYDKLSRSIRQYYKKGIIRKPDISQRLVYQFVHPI
The conditions noted are these: protein: recombinant; tags: N-terminal GST; dsDNA, one strand shown. In short, it runs like this: as §1

For assay [15], the target named is T10, ETV7 (Homo sapiens, UniProt Q9Y603 1-341).
T10 sequence: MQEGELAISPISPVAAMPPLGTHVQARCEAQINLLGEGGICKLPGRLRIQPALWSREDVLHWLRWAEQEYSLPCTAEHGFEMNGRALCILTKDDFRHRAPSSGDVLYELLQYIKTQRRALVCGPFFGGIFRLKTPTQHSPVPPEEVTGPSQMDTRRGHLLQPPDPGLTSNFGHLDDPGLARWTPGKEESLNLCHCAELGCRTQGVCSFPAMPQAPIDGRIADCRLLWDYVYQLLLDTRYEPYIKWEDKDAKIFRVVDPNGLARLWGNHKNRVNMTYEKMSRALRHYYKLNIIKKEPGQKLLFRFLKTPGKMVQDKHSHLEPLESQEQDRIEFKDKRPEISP
The conditions noted are these: protein: recombinant; tags: N-terminal GST; dsDNA, one strand shown. In short, it runs like this: as §1

The target in assay [16] is T11, ELF5 (Homo sapiens, UniProt Q9UKW6-2 1-255).
T11 sequence: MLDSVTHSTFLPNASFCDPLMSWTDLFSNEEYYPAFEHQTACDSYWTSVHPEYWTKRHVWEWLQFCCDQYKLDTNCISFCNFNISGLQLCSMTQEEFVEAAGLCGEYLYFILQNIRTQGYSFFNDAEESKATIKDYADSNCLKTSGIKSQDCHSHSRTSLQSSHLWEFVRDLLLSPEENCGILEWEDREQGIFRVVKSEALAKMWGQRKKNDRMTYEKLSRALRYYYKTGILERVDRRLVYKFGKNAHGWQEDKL
The conditions noted are these: protein: recombinant; tags: N-terminal GST; dsDNA, one strand shown. The essentials:
as §1

Assay [17] concerns the target T12, ETV3 (Homo sapiens, UniProt P41162-2 1-143).
T12 sequence: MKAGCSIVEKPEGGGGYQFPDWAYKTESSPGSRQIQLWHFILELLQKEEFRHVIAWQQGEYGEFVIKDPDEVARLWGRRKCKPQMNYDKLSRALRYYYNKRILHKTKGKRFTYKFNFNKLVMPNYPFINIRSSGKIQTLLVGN
The conditions noted are these: protein: recombinant; tags: N-terminal GST; dsDNA, one strand shown. The essentials: as §1

Assay [18] addresses ETV6 (Homo sapiens, UniProt P41212 1-452). The conditions noted are these: protein: recombinant; tags: N-terminal GST; dsDNA, one strand shown. In short, it runs like this: as §1

ETV1, sequence (P50549 whole entry): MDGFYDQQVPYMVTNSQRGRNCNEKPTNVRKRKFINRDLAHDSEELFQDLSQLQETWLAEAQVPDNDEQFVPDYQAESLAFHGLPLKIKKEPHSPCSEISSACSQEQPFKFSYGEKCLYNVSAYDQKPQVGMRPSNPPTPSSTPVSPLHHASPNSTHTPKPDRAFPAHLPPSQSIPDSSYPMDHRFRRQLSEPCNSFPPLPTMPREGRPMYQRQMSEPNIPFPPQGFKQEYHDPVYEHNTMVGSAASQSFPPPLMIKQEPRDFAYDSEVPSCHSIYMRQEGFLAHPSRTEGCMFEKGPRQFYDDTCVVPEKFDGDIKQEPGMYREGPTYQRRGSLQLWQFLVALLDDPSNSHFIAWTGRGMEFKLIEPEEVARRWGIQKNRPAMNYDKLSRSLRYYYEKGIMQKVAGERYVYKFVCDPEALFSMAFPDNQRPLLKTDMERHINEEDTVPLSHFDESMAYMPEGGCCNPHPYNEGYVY
ETV6, sequence (P41212 whole entry): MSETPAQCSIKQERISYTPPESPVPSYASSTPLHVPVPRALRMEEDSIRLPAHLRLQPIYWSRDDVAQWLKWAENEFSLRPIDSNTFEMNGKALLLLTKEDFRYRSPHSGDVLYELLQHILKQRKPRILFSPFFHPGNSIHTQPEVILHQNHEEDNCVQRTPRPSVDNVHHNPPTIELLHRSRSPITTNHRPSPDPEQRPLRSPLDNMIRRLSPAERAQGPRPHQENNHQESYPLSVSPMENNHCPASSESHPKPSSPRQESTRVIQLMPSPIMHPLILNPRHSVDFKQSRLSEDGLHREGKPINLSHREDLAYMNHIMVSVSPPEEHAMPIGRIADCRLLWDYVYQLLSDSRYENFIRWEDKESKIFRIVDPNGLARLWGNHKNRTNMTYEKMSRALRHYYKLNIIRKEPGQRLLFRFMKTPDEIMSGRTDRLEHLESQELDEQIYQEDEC
CRX, sequence (O43186 whole entry): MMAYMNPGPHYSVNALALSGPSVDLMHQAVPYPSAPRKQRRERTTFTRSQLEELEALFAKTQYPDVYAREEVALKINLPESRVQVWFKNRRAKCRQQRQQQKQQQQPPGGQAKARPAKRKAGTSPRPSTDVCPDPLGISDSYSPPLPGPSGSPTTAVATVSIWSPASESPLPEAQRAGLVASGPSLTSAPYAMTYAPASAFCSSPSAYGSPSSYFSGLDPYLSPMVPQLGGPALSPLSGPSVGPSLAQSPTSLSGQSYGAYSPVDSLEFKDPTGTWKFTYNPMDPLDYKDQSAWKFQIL
ETV5, sequence (P41161 whole entry): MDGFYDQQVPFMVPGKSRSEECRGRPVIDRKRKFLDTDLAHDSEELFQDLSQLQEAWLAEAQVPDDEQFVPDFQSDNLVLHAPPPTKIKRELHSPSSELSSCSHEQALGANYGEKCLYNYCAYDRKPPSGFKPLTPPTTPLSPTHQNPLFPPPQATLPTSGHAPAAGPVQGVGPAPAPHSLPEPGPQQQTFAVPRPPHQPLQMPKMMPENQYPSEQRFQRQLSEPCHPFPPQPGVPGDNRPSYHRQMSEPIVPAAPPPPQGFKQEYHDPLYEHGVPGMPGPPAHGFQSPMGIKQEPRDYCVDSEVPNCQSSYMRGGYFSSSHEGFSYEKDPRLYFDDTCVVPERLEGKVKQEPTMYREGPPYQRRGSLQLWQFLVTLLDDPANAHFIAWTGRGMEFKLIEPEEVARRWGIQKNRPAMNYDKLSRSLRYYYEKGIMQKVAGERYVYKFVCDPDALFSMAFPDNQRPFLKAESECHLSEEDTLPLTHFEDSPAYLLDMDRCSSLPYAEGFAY
HSF1, sequence (Q00613 whole entry): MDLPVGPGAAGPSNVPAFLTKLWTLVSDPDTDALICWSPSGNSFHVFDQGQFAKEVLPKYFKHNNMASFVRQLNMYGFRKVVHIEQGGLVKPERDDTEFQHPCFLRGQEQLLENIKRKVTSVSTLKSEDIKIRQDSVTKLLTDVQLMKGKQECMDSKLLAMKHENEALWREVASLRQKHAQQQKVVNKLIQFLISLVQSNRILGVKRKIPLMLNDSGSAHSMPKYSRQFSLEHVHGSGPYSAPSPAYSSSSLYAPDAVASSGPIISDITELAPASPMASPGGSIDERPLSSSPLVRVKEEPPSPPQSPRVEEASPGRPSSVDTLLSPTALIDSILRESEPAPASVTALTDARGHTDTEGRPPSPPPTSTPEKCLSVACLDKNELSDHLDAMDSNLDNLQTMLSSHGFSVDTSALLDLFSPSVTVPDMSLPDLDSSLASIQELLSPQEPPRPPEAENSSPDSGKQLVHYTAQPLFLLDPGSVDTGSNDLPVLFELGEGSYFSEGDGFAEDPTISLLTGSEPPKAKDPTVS

As for ATTATT, the binding signal is 1.15 fold enrichment (6-mer frequency, TF over GST control) in [1]; 1.17 fold enrichment (6-mer frequency, TF over GST control) in assay [2]; 1.8 fold enrichment (6-mer frequency, TF over GST control) in [3]; 1.2 fold enrichment (6-mer frequency, TF over GST control) in [4]; 1.24 fold enrichment (6-mer frequency, TF over GST control) in assay [5]; 1.23 fold enrichment (6-mer frequency, TF over GST control) in assay [6]. The binding signal is 1.11 fold enrichment (6-mer frequency, TF over GST control) in [7]; 1.1 fold enrichment (6-mer frequency, TF over GST control) in assay [8]; 2.37 fold enrichment (6-mer frequency, TF over GST control) in assay [9]; 1.29 fold enrichment (6-mer frequency, TF over GST control) in assay [10]; 1.11 fold enrichment (6-mer frequency, TF over GST control) in assay [11]; 1.17 fold enrichment (6-mer frequency, TF over GST control) in [12]. Also, the binding signal is 1.16 fold enrichment (6-mer frequency, TF over GST control) in assay [13]; 1.11 fold enrichment (6-mer frequency, TF over GST control) in [14]; 1.25 fold enrichment (6-mer frequency, TF over GST control) in assay [15]; 1.15 fold enrichment (6-mer frequency, TF over GST control) in assay [16]; 1.18 fold enrichment (6-mer frequency, TF over GST control) in assay [17]; 1.13 fold enrichment (6-mer frequency, TF over GST control) in assay [18].

The values are drawn from article PMC7862700, “An all-to-all approach to the identification of sequence-specific readers for epigenetic DNA modifications on cytosine”.
